High-throughput results: PubChem, several laboratories
In the library only some 7.1% were active in any assay of this set; here they are far more common.
Cav3 T inh: Cav3.2 calcium influx blockers – cell-based, Fluo-4 calcium fluorescence, FDSS, MLSMR library, primary screen. Voltage-dependent T-type calcium channel subunit alpha-1H (Homo sapiens), O95180. Cav3.2-expressing cells; hits give low values. B-score at 10 µM. 4% of 100,000 active. AID 449739, 2010;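 active = single-dose well whose peak fluorescence ratio is a statistical outlier from its plate by either plate-standardised score or position-corrected B-score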
M1 antagonist: antagonists of rat M1 muscarinic receptor; Muscarinic acetylcholine receptor M1 (Rattus norvegicus), P08482; CHO-M1 cells, Fluo-4 calcium, ACh EC80 antagonist mode; hits give low values; B-score at 10 µM; 3.4% of 64,000 active;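 active = calcium fluorescence response, raw or row-and-column corrected B-score, differing from the plate sample mean either way at a set confidence level, mostly lower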
Pyk2 oligo antag: antagonists of Pyk2 self-association, primary screen, Q293 cells, FERM NanoBiT luminescence, HTS | Protein-tyrosine kinase 2-beta (Homo sapiens), Q14289 | hits give low values | z-score (the deposit names both 25 µM and 10 µM) | 0.83% of 99,000 active;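 active = Z-score of -3 or lower, scaled per plate to the spread of control and sample wells; inactive = z-score above -3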;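 note: negative z-score means lost luminescence so less FERM oligomerization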
M1 agonist: M1 muscarinic receptor agonists, primary screen, CHO-M1 cells, Fluo-4 calcium, agonist mode. B-score at 10 µM. AID 626, 2007. Muscarinic acetylcholine receptor M1. 3% of 64,000 active. Fluo-4 calcium fluorescence; hits give high values;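 active = fluorescence rise, raw or as B-score row- and column-corrected plate score, outside the 99.7% band of its plate's samples, either direction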
* hit, by the source's call; . = not tested or not shown.

SMILES	Cav3 T inh	M1 antagonist	Pyk2 oligo antag	M1 agonist
CCN1CC2=C(OC(N)=C(C#N)C2c2cccs2)/C(=C\c2cccs2)C1 (centres undefined)	-3.5*	.	-0.3	.
S=c1[nH]nc(Cc2cccc3ccccc23)n1-c1ccccc1	-0.099	.	0.31	.
O=C(NC1CC1)C1=C[C@@H](c2csc3ccccc23)C[C@@H](OCc2ccc(CO)cc2)O1	-0.031	.	.	.
Cc1ccccc1NC(=S)NC(=O)CCc1ccccc1	-4*	.	-0.01	.
c1ccc(-c2ccc(Oc3cc(N4CCOCC4)nc(-c4ccccc4)n3)cc2)cc1	-0.8	.	0.04	.
CCOc1ccccc1NC(=O)c1ccc(Cl)c(NC(=O)CC(c2ccccc2)c2ccccc2)c1	-2.8	.	0.78	.
FC(F)(F)c1cc(-c2ccccc2)nc(NCc2cccnc2)n1	-1.2	.	-3.4*	.
Cn1c(N2CCOCC2)nc2c1c(=O)n(Cc1ccc(Cl)cc1)c(=O)n2C	0.66	0.3	0.21	-1.2
Cc1ccc(N(C(=O)Cn2nnc3ccccc32)C(C(=O)NCc2ccco2)c2ccc(C)o2)cc1 (centres undefined)	-4.3*	0.046	-0.71	0.22
CCN=C(NCC)SC1CC(=O)N(c2cccc(OC)c2)C1=O (centres undefined)	-0.28	-0.51	-0.92	2.2
CC(C)C(C)(C#N)NC(=O)CSc1nc2scc(-c3ccco3)c2c(=O)n1-c1ccccc1 (centres undefined)	-5.1*	-0.75	0.18	-0.75
Cc1onc(-c2ccccc2Cl)c1C(=O)Nc1ccccc1N1CCOCC1	-3.2	.	-0.78	.
Cc1cccc(OCC(=O)NC(C)C(=O)N/N=C/c2c(OCc3ccccc3)ccc3ccccc23)c1 (centres undefined)	-6.8*	.	0.19	.
CCOC(=O)c1c(C)[nH]c(C)c1C(=O)CSc1ncccn1	-0.12	.	-0.33	.
O=[N+]([O-])c1cccnc1N1CCC(c2cc(-c3cccc(C(F)(F)F)c3)n[nH]2)CC1	-0.36	.	-3.4*	.
CC(C)(C)c1ccc(S(=O)(=O)N2CC(=O)Nc3ccccc32)cc1	0.065	.	1.2	.
O=C(c1ccco1)N1CCN(C(=O)c2ccccc2Oc2ccccc2)CC1	-5*	0.56	-0.03	0.28
Cc1ccc2c(c1)C=CC(C)(C)S2(=O)=O	.	.	1.4	.
CC(C)NC(=O)c1cccc(Cn2cc(Cl)cn2)c1	-0.89	-0.4	1.9	0.056
CC(NC(=O)CCSc1nc(-c2ccco2)cc(C(F)(F)F)n1)c1ccccc1 (centres undefined)	-6*	.	0.47	.
CC(C)Oc1ccc(/C=N/NC(=O)C2CCCN2S(=O)(=O)c2ccc(Cl)cc2)cc1 (centres undefined)	-4.7*	.	0.38	.
O=C(CSc1nc2ccccc2n1Cc1ccccc1)N/N=C/c1ccco1	-4*	.	-0.76	.
CC(C(=O)OCC(=O)Nc1ccc(S(=O)(=O)N2CCCCC2)cc1)N1C(=O)c2ccccc2C1=O (centres undefined)	-5.7*	.	0.78	.
OCC[C@H]1C[C@@H](O)[C@H](O)[C@@]2(CCCO2)O1	0.78	.	.	.
CCCCC(=O)NC(c1ccco1)c1c(O)ccc2ccccc12 (centres undefined)	-5.5*	.	-1.4	.
SMILES	Cav3 T inh	M1 antagonist	Pyk2 oligo antag	M1 agonist
CCCCn1nnnc1SCC(=O)Nc1ccc(N(C)C)cc1	2.2	.	-0.08	.
CCc1ccccc1N1CCN(S(=O)(=O)c2cc(OC)ccc2OC)CC1	-2.6	-0.37	-3.3*	-2.1
Cc1ccc(C)c(N(CC(=O)NCCC2=CCCCC2)S(C)(=O)=O)c1	-1.3	.	-0.79	.
CC(C)(C)C(=O)CC1(O)C(=O)N(Cc2ccc(Cl)cc2)c2ccccc21 (centres undefined)	-0.71	.	0.2	.
C=CCNC(=O)CC(=O)N/N=C/c1ccc(C(=O)OC)cc1	0.58	.	0.08	.
CCN(CC)C(=O)C1CCCN(Cc2ccccc2)C1 (centres undefined)	0.77	.	-0.05	.
Cn1c(=O)c2c(nc(SCCN3CCOCC3)n2Cc2ccc(Cl)cc2)n(C)c1=O	.	0.54	.	-1.5
N#C/C(=C/c1ccc(N2CCCCCC2)o1)c1cccc(F)c1	-4.3*	.	1.1	.
Cn1c(=O)n(Cc2ccc(F)cc2)c(=O)c2c1nc1n2CCCN1C1CCCCC1	-4.9*	-0.081	-0.95	0.031
Cc1ccc(C23CC4CC(CC(CC(=O)N5CCOCC5)(C4)C2)C3)cc1	-2.6	.	0.08	.
O=C(Nc1ccn(Cc2ccccc2F)n1)c1ccc(COc2ccc(Br)cc2)cc1	-4.6*	.	1.1	.
O=[N+]([O-])c1cc(Br)c(O)c(/C=N/Nc2nnnn2-c2cccc3ccccc23)c1	-9.3*	.	-2.3	.
Cc1cccc(OCc2nc(C#N)c(N3CC(C)CC(C)C3)o2)c1 (centres undefined)	-7.3*	1.3	.	-0.64
